Fam108B counter – mouse Fam108B serine hydrolase inhibitors, primary screen, counter-screen for RBBP9 inhibitor project, biochemical, fluorescence polarization; recombinant Fam108B, FP-Rh probe fluorescence polarization; AID 1947, 2009; 0.33% of 300,000 active; inhibition, % at 9.51 µM;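 active means inhibition above the screen mean inhibition plus 3 SD, computed separately per campaign, cut at about 18% in these data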;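 further: inhibitors lower polarization as less probe binds the enzyme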
PAFAH1B3 inh – PAFAH1B3 enzyme inhibitors, primary screen, biochemical, fluorescence polarization, human; 0.28% of 340,000 active; inhibition, % at 3.39 µM; recombinant PAFAH1B3, FP-rhodamine probe;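 active means inhibition above the screen-wide average of all tested compounds plus 3 SD, cut at about 25% in these data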
PAFAH1B2 FP inh – PAFAH1B2 enzyme inhibitors, primary screen, biochemical, fluorescence polarization, human; Platelet-activating factor acetylhydrolase IB subunit alpha2 (Homo sapiens), P68402; recombinant PAFAH1B2, FP-rhodamine activity probe; inhibition, % at 3.39 µM; 1.2% of 340,000 active;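 active means inhibition above the mean of all tested compounds plus 3 SD, cut at about 24% in these data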
PAFAH2 FP inh – PAFAH2 enzyme inhibitors, primary screen, biochemical, fluorescence polarization, human; Platelet-activating factor acetylhydrolase 2, cytoplasmic (Homo sapiens), Q99487; 0.99% of 340,000 active; recombinant PAFAH2, FP-rhodamine activity probe; inhibition, % at 3.39 µM;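 active means inhibition above the mean over all tested compounds plus 3 SD, cut at about 30% in these data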;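 further: inhibitors block probe labeling of enzyme so polarization drops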
PME-1 primary – PME-1 inhibitors via competitive probe labeling, primary screen, biochemical, fluorescence polarization, FP-Rh probe, HTS. recombinant PME-1. inhibition, % at 5.9 µM. 0.53% of 320,000 active. AID 2130, 2009;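 active means inhibition above the campaign mean of all compounds plus 3 SD, cut at about 26% in these data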;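 further: competitive labeling of PME-1 active site by serine hydrolase directed probe; inhibitors block probe labeling so polarization falls and inhibition rises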
pPAFAH inh – pPAFAH enzyme inhibitors, primary screen, biochemical, fluorescence polarization, human; Platelet-activating factor acetylhydrolase (Homo sapiens), Q13093; recombinant pPAFAH, FP-rhodamine probe fluorescence polarization; inhibition, % at 3.39 µM; 1.5% of 330,000 active; AID 463082, 2010;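 active means inhibition above the mean inhibition across the screen plus 3 SD, cut at about 25% in these data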;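 further: inhibitors block binding of the rhodamine activity-based probe so polarization drops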
Target sequence (Q13093 whole entry, looked up): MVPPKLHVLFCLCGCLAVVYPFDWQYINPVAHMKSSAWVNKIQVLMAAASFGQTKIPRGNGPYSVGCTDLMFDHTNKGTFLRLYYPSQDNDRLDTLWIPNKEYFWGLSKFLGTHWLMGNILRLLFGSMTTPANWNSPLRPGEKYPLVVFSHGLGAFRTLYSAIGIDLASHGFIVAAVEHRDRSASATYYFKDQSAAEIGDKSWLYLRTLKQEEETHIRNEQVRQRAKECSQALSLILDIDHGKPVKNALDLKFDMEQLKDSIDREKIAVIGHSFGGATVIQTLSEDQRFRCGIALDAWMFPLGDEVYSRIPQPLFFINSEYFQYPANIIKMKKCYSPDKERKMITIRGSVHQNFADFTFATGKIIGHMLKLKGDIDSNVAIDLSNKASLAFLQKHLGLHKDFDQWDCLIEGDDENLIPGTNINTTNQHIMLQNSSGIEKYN
PAFAH2 confirm – PAFAH2 enzyme inhibitors, confirmation, biochemical, fluorescence polarization, human. shares compounds with PAFAH2 FP inh. recombinant PAFAH2, FP-rhodamine activity probe. inhibition, % at 3.39 µM. 65% of 2,300 active. AID 493030, 2011;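 active means mean inhibition over three repeats above a set limit taken from the earlier primary screen, cut at about 30% in these data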;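 further: inhibitor blocks binding of rhodamine activity probe so polarization falls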
Each line names hits and unclear results; the compound was inactive in the other large screens (follow-up assays come after a bar, where shown). Rows were chosen to be rich in hits. Some 2.8% of all compounds tested hit in one or more screens of this group.

Cc1ccc(C(=O)OCC(=O)NC2CCCCCC2)c(C)c1	PAFAH2 FP inh 85.7 (no result: Fam108B counter, PME-1 primary, pPAFAH inh) | PAFAH2 confirm 78.2
Cc1cccc(C(=O)NCC(=O)OCC(=O)NC2CCCCCCC2)c1	none
O=C(COC(=O)CC1CC2CCC1C2)Nc1ccc(Cl)c(S(=O)(=O)N2CCOCC2)c1 (centres undefined)	PAFAH2 FP inh 69 (no result: Fam108B counter) | PAFAH2 confirm 59
COc1ccc(/C=C/C(=O)OCC(=O)NC2CC2)c(OC)c1	PAFAH2 FP inh 82.9 (no result: Fam108B counter, PME-1 primary) | PAFAH2 confirm 79.2
NC(=O)Nc1ccc(C(=O)OCC(=O)Nc2ccc([N+](=O)[O-])cc2C(F)(F)F)cc1	PAFAH2 FP inh 66.1 | PAFAH2 confirm 66.0
CC(C)C(Cl)=NOC(=O)Nc1ccc(S(N)(=O)=O)cc1	PAFAH2 FP inh 46.9 (no result: Fam108B counter, PME-1 primary, pPAFAH inh) | PAFAH2 confirm 39.5
CCCC(NC(=O)c1ccc(Br)o1)c1nc2ccccc2[nH]1 (centres undefined)	none (no result: Fam108B counter, PME-1 primary)
COc1ccc(C(=O)NC(C)CCc2ccccc2)cc1 (centres undefined)	none
COc1cc(OC)cc(C(=O)OCC(=O)NC2CCCCCC2)c1	PAFAH2 FP inh 61.0 (no result: Fam108B counter) | PAFAH2 confirm 59.4
Cn1c(=O)c(=O)n(C)c2cc(S(=O)(=O)CCC(=O)Nc3c(F)c(F)c(F)c(F)c3F)ccc21	none
O=C(COC(=O)C12CC3CC(CC(O)(C3)C1)C2)Nc1ccccc1OC(F)F	none
CCOc1cccc(/C=N/NC(=S)Nc2ccccc2[N+](=O)[O-])c1O	PAFAH2 FP inh 44.8 | PAFAH2 confirm inactive
COc1ccc(OCC(=O)O/N=C(\N)Cc2cccs2)cc1	none
CCOc1ccc(C(=O)N2CCCN(C(=O)c3ccc(OCC)cc3)CC2)cc1	none
CCC(C)(C)n1nnnc1C(c1cccnc1)N1CCC(Cc2ccccc2)CC1 (centres undefined)	none
Cc1ccc(C(=O)OCC(=O)NC2CCCC2)cc1C	PAFAH2 FP inh 86.6 | PAFAH2 confirm 82.0
Cc1csc(SC(C)C(=O)Nc2ccccc2C)n1 (centres undefined)	none (no result: Fam108B counter)
Cc1cc(C)c(C)c(S(=O)(=O)Nc2ccc3cn[nH]c3c2)c1C	none (no result: Fam108B counter)
O=C(COC(=O)/C=C/c1cccc(Cl)c1)NC1CC1	PAFAH2 FP inh 31.5 (no result: Fam108B counter) | PAFAH2 confirm inactive
COc1ccc(C(=O)OCC(=O)NC2CCCCCCC2)cc1OC	PAFAH2 FP inh 86.6 (no result: Fam108B counter, PME-1 primary) | PAFAH2 confirm 78.0
COc1ccc(C/C(N)=N/OC(=O)c2cccs2)cc1	PAFAH2 FP inh 47 | PAFAH2 confirm 38
Cc1c(NC(=O)C(C)Sc2nc(N)cc(=O)[nH]2)c(=O)n(-c2ccccc2)n1C (centres undefined)	none (no result: Fam108B counter)
O=C1CSC(=S)N1N=Cc1c(O)ccc2ccccc12	PAFAH2 FP inh 42 (no result: Fam108B counter, PME-1 primary, pPAFAH inh) | PAFAH2 confirm 34
COC1OC(COC(=O)c2ccccc2)C(OC(=O)c2ccccc2)C1OC(=O)c1ccccc1 (centres undefined)	none
N/C(CC(=O)Nc1ccc(F)cc1F)=N\OC(=O)c1cccs1	PAFAH2 FP inh 41 | PAFAH2 confirm inactive
CC(NC(=O)COC(=O)CNC(=O)c1ccccc1Cl)C1CC2CCC1C2 (centres undefined)	none (no result: Fam108B counter)
Cc1ccsc1C(=O)OCc1nc2ccccc2c(=O)[nH]1	PAFAH2 FP inh 37.6 | PAFAH2 confirm inactive
O=C(NCc1n[nH]c(=S)n1-c1ccc(Br)cc1)c1ccc(S(=O)(=O)N2CCCC2)cc1	none
O=C(O/N=C1\CCS(=O)(=O)c2sccc21)c1ccccc1	PAFAH2 FP inh 73.3 | PAFAH2 confirm 71.5
COc1ccccc1C/C(N)=N/OC(=O)c1cccs1	PAFAH2 FP inh 81 | PAFAH2 confirm 75
Brc1cc2c(cc1-c1nc3ccccc3s1)OCO2	none
CC(C)N(C(=O)[C@H]1CC(CC(=O)NCCC2=CCCCC2)C(=O)N2CCc3c([nH]c4ccccc34)[C@]12C)C(C)C (some centres undefined)	none (no result: Fam108B counter, PME-1 primary)
O=C(Nc1nnc(CCc2ccccc2)s1)c1ccc(F)cc1	none
